# Screening results deposited in PubChem by The Scripps Research Institute Molecular Screening Center.
# Rows were chosen to be rich in hits. Some 3.5% of all compounds tested hit in one or more screens of this group.
# GPR151 ag: human GPR151 activation. Q8TDV0. PathHunter beta-arrestin GPR151 cells, luminescence. activation, % at 11.2 µM. 650,000 compounds, 1% hits. AID 1508602; in the data active means activation above about 4.9%
# MITF inh: inhibitors of human MITF; O75030; AlphaScreen MITF homodimerization, bead proximity signal; inhibition, % at 2.6 µM; 650,000 compounds, 0.91% hits; AID 1259374; in the data active means inhibition above about 50%
# Target sequence (O75030 whole entry, looked up): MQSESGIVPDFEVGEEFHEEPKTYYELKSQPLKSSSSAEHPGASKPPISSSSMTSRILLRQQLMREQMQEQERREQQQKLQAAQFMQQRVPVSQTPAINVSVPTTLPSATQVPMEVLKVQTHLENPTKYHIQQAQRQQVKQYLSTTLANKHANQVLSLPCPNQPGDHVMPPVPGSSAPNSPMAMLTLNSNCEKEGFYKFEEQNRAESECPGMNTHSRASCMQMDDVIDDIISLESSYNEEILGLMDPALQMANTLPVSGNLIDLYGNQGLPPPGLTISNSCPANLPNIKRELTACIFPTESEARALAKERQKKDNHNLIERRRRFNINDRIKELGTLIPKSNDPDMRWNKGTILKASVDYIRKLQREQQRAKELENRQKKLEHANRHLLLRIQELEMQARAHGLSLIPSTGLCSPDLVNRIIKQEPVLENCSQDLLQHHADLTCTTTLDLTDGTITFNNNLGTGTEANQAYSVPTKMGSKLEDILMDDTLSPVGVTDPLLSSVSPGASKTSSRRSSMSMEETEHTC
# TEAD-YAP block: TEAD-YAP interaction inhibition | HEK-TIYL cells, TEAD-Gal4/YAP UAS-luciferase luminescence | inhibition, % at 9.12 µM | 640,000 compounds, 1.4% hits | AID 1259422; in the data active means inhibition above about 32%
# FBW7 act: activators of human E3 ligase FBW7; Q969H0; AlphaScreen FBW7–phospho-cyclin E peptide binding, activator screen; normalized activity (activation), % at 26.1 µM; 650,000 compounds, 0.13% hits; in the data active means normalized activity above about 1.9%;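 further: purified mutant Fbw7 with reduced substrate affinity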
# Hits are given with their value; i = inactive.
SMILES,GPR151 ag,MITF inh,TEAD-YAP block,FBW7 act
O=c1[nH]c(N2CCCCC2)nc2c1CCN(Cc1ccc(O)c(O)c1)C2,i,82,i,i
CC(C)NC(=O)c1ccc(COCC(F)(F)F)cc1,i,i,i,i
COc1cc(Br)c(CN2CCCN(C)CC2)cc1OC,i,i,i,i
Cc1ccccc1N=Cc1sc2ccccc2c1O,i,i,53,i
COc1ccc(Nc2nccc(-c3cncc(N4CCOCC4)c3)n2)cc1OC,i,i,47,i
CC(C)C(=O)Nc1ccc2oc(-c3ccccc3F)nc2c1,i,i,71.8,i
O=C(NCCc1nc(-c2ccccc2)cs1)c1cccc(C(=O)NCCc2nc(-c3ccccc3)cs2)c1,i,i,48,i
COc1ccc(N2CCN(CC(=O)N3c4ccccc4CC3C)CC2)cc1 (configuration not stated),i,65,i,i
COC(=O)c1ccc(NC(=O)C(C)N(c2ccc(C)c(C)c2)S(C)(=O)=O)cc1 (configuration not stated),i,i,i,i
CSc1ccc(/C=C2\N=C(c3cc([N+](=O)[O-])ccc3Cl)OC2=O)cc1,i,i,i,i
CCC1=C[C@H]2CN(C1)Cc1c([nH]c3ccccc13)[C@@](C(=O)OC)(c1cc3c(cc1OC)N(C)[C@H]1[C@@](O)(C(=O)OC)[C@H](OC(C)=O)[C@]4(CC)C=CCN5CC[C@]31[C@@H]54)C2,i,i,56,i
Cc1cnc(NC(=O)CN2CCN(c3ccccn3)CC2)s1,i,i,65,i
NNC(=O)/C(=C/c1cccs1)NC(=O)c1ccccc1,i,i,47,i
CCC1(C)Cc2c(sc3nc(SCc4ccccc4)n(-c4ccc(OC)cc4)c(=O)c23)CO1 (configuration not stated),i,i,i,i
N=C1c2ccccc2CN1CC(=O)c1ccc(-c2ccccc2)cc1,i,i,79.6,i
Oc1c(C(Nc2nccs2)c2cccs2)ccc2cccnc12 (configuration not stated),i,i,i,i
COc1ccc(CCNS(=O)(=O)c2cccc3cnccc23)cc1OC,i,i,i,i
O=C(NCCCO)c1ccc2nc(-c3ccco3)c(-c3ccco3)nc2c1,i,83,i,i
C/C(CC(C)C)=N/NC(=O)c1ccc(Br)cc1,i,i,i,i
O=C(N/N=C/c1ccc(O)c(O)c1O)C1COc2ccccc2O1 (configuration not stated),i,55.3,i,i
CC(=O)c1cccc(-c2nc(NCCO)c3ncn(C(C)C)c3n2)c1,i,i,55,i
COc1ccc(NC(=O)COc2ccc(/C=N/NC(=S)NC(C)C)cc2OC)cc1,i,i,33,i
COc1ccc(-n2ncc3c(Nc4cccc(OC)c4)ncnc32)cc1,i,i,46,i
Cc1ccc(Nc2nc(-c3c(C)nc4ccccn34)cs2)c(C)c1,i,i,53,i
Cc1ccc(-c2ncn(-c3ccc(Nc4nccc(-c5ccc(S(C)(=O)=O)c(N6CCCC(O)C6)c5)n4)cc3)n2)cn1 (configuration not stated),i,i,38,i
SMILES,GPR151 ag,MITF inh,TEAD-YAP block,FBW7 act
CC1=C(C(=O)Nc2ccccc2C)C(c2ccccc2)C(C#N)=C(SCC(=O)Nc2ccccc2C)N1 (configuration not stated),i,i,i,i
Nc1c(-c2ccccc2)cnc2c(-c3ccc(Cl)cc3)cnn12,i,i,i,i
COc1cc(NS(=O)(=O)c2ccc3c(c2)oc(=O)n3C)cc(OC)c1OC,i,i,48,i
Cc1ccc(-c2cc(C(=O)Nc3ccccc3Cl)c3ccccc3n2)cc1,i,i,i,i
O=C(/C=C/c1cccs1)N1CCc2ccccc21,i,i,70,i
Cc1cccc(-n2nc3c(c2N)CSC3)c1C,i,i,i,i
N#CCOc1ccccc1/C=N/n1nnnc1N,i,i,i,1.9
Cc1ccc(C(=O)Nc2ccc(-c3nc4ncccc4o3)cc2)cc1[N+](=O)[O-],i,i,i,i
Cc1ccc2nc(NC(=O)c3ccco3)sc2c1,i,i,78,i
CC(=O)NC(c1ccc(Cl)cc1Cl)c1cc([N+](=O)[O-])c2cccnc2c1O (configuration not stated),i,58,i,i
C(=Nc1ccc(N2CCOCC2)cc1)c1ccccc1,i,i,65.2,i
CCc1ccc(-c2nn(-c3cc(N4CCOCC4)ccc3[N+](=O)[O-])c(=O)c3ccccc23)cc1,i,i,i,i
CCOC(=O)c1c(Cl)nc(Cl)c(Cl)c1Nc1ccc(OC(F)(F)F)cc1,i,i,51,i
COc1cccc(N2CCN(c3c(-c4ccc(C)cc4)c(=O)c3=O)CC2)c1,i,i,66,i
CCN(c1ccccc1)c1cc(N2CCOCC2)c2nonc2c1[N+](=O)[O-],i,i,i,i
c1ccc(CCNc2nccn3c(-c4ccsc4)cnc23)nc1,i,i,50,i
COc1ccc(C(=O)OCC(=O)c2ccc([N+](=O)[O-])cc2)cc1,i,i,i,i
Cn1c(-c2ccc(Br)cc2)cnc1NCc1cccnc1,i,i,i,i
CCOc1ccc(/C=c2/sc3nc(-c4cccnc4)nn3c2=O)cc1OC,i,i,i,i
FC(F)(F)c1ccc(Cn2cnc3c(NCc4nc5ccccc5[nH]4)nc(N4CCc5ccccc5C4)nc32)cc1,i,i,i,i
Cc1ccc(Cn2c(SCC(=O)c3ccccc3)nc3ccsc3c2=O)cc1,i,i,i,i
COc1cc(Cc2nc3cc(C)c(C)cc3[nH]c2=O)cc(OC)c1OC,i,i,54.6,i
CCCc1cc(N2CCN(c3ccc(OC)cc3)CC2)n2cnnc2n1,i,i,42,i
COCCCNCCOCCOc1c(C)cc(C)cc1C,i,i,i,i
COc1ccc(NC(=O)CSc2nc3ccc(N)cc3s2)cc1,i,i,i,i
SMILES,GPR151 ag,MITF inh,TEAD-YAP block,FBW7 act
CC(=O)NC(c1ccc(C(C)C)cc1)c1ccc2cccnc2c1O (configuration not stated),i,i,83.0,i
CCc1c(C)sc2ncn(C3CCN(C(=O)Cc4ccsc4)CC3)c(=O)c12,i,i,45,i
CC(C)NC(=O)[C@@H]1C[C@@H](NC2CCCCCCC2)CN1Cc1ccncc1,i,i,i,i
CC(C)Nc1cc(N(C)C)c2noc3c2c1C(=O)c1ccccc1-3,i,50.7,i,i
CCOC(=O)C1=C(C)N=c2s/c(=C\c3cc(Br)c(OC)cc3OC)c(=O)n2C1c1ccc2c(c1)OCO2 (configuration not stated),i,i,i,i
Fc1ccc(Nc2nccc(-c3cncc(N4CCOCC4)c3)n2)cc1,i,i,68,i
Clc1cc(Br)ccc1OCCOCCn1ccnc1,i,i,i,i
CCN(CC)c1ccc(N/C(N)=N/c2nc(C)cc(C)n2)cc1 (tested in a mixture with another compound),i,i,57.6,i
COc1ccccc1-c1c(C)nn2c(N3CCN(c4ncccn4)CC3)cc(C)nc12,i,i,i,i
CCOC(=O)c1c(NC(=O)c2cc(-c3cc(C)ccc3C)nc3ccccc23)sc2c1CCCC2,i,i,i,i
Cc1ccc(/C=N/NC(=O)C2COc3ccccc3O2)cc1 (configuration not stated),i,i,51,i
O=C(OCc1cc(=O)c(O)co1)c1cc(-c2cccs2)nc2ccccc12,i,i,i,i
O=C(NC1CCCCC1)c1ccc2c(=O)n(Cc3ccc4c(c3)OCO4)c(=S)[nH]c2c1,i,i,i,i
O=C(COC(=O)c1ccc([N+](=O)[O-])o1)NC(=O)Nc1ccc2c(c1)OCCO2,i,i,37,i
OC1CCCN(c2ncn(-c3ccc(Nc4nccc(-c5cc(F)cc(N6CCOCC6)c5)n4)cc3)n2)C1 (configuration not stated),i,i,57,i
CC(C)(Oc1ccc(Cl)cc1)C(=O)Nc1ncc([N+](=O)[O-])s1,i,i,35.8,i
